Percent Effect data for 40 compounds are collected here from ChEMBL document CHEMBL3988442, “University of Dundee, Small-Polar-MMV Screening Library” (2021).

Structures are written as SMILES.

For one assay, the target named is Sialic acid-binding Ig-like lectin 9 (Homo sapiens) (UniProt Q9Y336). The assay is described as follows: Hs-Siglec9 ALPHAscreen SOP 20170721. Set-up: scale not given: direction of the effect not stated beside the values. To be noted: 10 µM.
Chain of Sialic acid-binding Ig-like lectin 9 (Homo sapiens) (Q9Y336 whole entry): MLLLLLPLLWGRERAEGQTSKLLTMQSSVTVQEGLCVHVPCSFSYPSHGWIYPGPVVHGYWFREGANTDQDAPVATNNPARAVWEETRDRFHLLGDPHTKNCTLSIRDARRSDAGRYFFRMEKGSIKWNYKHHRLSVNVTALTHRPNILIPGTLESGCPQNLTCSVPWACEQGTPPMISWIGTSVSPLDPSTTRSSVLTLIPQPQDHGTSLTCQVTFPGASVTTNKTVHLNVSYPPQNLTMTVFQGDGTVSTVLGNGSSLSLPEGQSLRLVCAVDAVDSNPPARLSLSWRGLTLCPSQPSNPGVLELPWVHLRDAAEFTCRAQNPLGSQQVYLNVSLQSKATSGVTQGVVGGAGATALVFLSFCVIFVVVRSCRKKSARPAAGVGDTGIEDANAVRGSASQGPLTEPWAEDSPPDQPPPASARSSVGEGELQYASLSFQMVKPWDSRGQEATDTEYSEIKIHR
Turning to `CC(C)NC(=O)[C@@H](NC(=O)N1CCN(c2ccc(Cl)cc2)CC1)C(C)C`, the Percent Effect is -0.377%.

As for `CC(C)NC(=O)N1CCC2(C1)CN(c1ccsc1)C(=O)CN2C` (stereo not given), the Percent Effect is -13.1%.

Turning to `Cc1csc(Nc2nccnc2C2CCCN2C(=O)C(C)C)n1` (stereo not given), the Percent Effect is -6.58%.

`CS(=O)(=O)NCc1ncn2c1CN(C(=O)CC1CCCC1)CCC2`: the Percent Effect was -3.12%.

Consider `c1ccc(CCNC2CCc3ncnn3C2)nc1` (stereo not given), for which the Percent Effect is -2.1%.

`CS(=O)(=O)N1Cc2ccccc2C2(CCN(C(=O)c3ccno3)CC2)C1`: the Percent Effect is -5.73%.

Take `c1ccc(-n2ncc(CNC3CCc4ncnn4C3)n2)cc1` (stereo not given): the Percent Effect was 0.298%.

For `O=C(NCCn1ccnc1)N1CCN(c2nccs2)CC1`, the Percent Effect is -5.93%.

`CCN1CCO[C@]2(CCC[C@H]2COCc2csc(C)n2)C1`: the Percent Effect is 11%.

As to `O=C(NCCCn1ccnc1)N1CCN(c2cccs2)CC1`, the Percent Effect was 7.23%.

For `CC1CN(CC2CCCCC2)CCN1c1ccc2nncn2n1` (stereo not given), the Percent Effect was -7.37%.

`CC(Cn1cccn1)NC(=O)NCc1cccs1` (stereo not given): the Percent Effect is 2.38%.

For the compound `CCn1nc(C)c(CCNC(=O)C2CCCN(CC(N)=O)C2)c1C` (stereo not given), the Percent Effect turned out to be 27.7%.

As to `CCn1ccnc1CNCC1CCCN1c1cccnn1` (stereo not given), the Percent Effect came out at 5.47%.

In the case of `CCC(=O)N(C)CC(=O)Nc1ccc(Br)cn1`, the Percent Effect worked out at 0.577%.

Turning to `Cn1ccc(CN2CCCC2c2ccc3c(c2)OCCCO3)cc1=O` (stereo not given), the Percent Effect was -4.76%.

Regarding `CCOc1ccc2[nH]c(=O)c(CN3CCC(O)CC3)cc2c1`, the Percent Effect is 3.7%.

Take `c1ncn(CC2CN(Cc3noc(C4CC4)n3)CCO2)n1` (stereo not given): the Percent Effect was 2.48%.

As for `Cc1cccc(CN2C[C@@H]3CN(C(=O)[C@H]4CCCO4)C[C@@H]3C2=O)c1`, the Percent Effect was found to be 2.65%.

`CS(=O)(=O)c1cccc(C(N)c2ccc(F)c(F)c2)c1` (stereo not given): the Percent Effect was 1.99%.

As for `CN1CCC/C1=N\S(=O)(=O)c1ccc(NC(=O)c2cccs2)cc1`, the Percent Effect was -0.824%.

Consider `CC(NC(=O)NCCCn1cncn1)c1ccccc1Cl` (stereo not given), for which the Percent Effect is -2.84%.

`Cn1cnc2c1CCN(Cc1csc(-c3ccsc3)n1)C2`: the Percent Effect is -11.7%.

For the compound `c1ncn(CC2CCCN2Cc2cn3ccsc3n2)n1` (stereo not given), the Percent Effect is -17.1%.

Regarding `Cn1cc(C(=O)N2CCCC(Cc3nccs3)C2)cn1` (stereo not given), the Percent Effect is -0.254%.

Take `CCc1nc(C)c(C(=O)NCCN2CCN(C(C)=O)CC2)s1`: the Percent Effect was determined as 4.38%.

On to `COCCO[C@H]1CCN(C(=O)c2cc(C)on2)[C@H]1Cc1ccccc1`, for which the Percent Effect came out at 3.34%.

In the case of `O=C(NCCc1ccccc1)C1CCCN(c2ccc3nncn3n2)C1` (stereo not given), the Percent Effect was -1.4%.

Turning to `CCn1cc(NC(=O)NCc2ccc(CN3CCOCC3)cc2)cn1`, the Percent Effect came to 16%.

Consider `CN(C)CCN1C(=O)CCC12CCN(C(=O)c1cccnc1)CC2`, for which the Percent Effect was -3.7%.

As to `Cc1ccc(NC(=O)N2C[C@H]3CC[C@@H]2CN(Cc2cscn2)C3)cc1`, the Percent Effect turned out to be 16.7%.

Regarding `Cc1cc(NC(=O)CN2CCCC2c2noc(C(C)C)n2)n(C)n1` (stereo not given), the Percent Effect is 2.01%.

As for `CC(C)CCN(C)C(=O)c1nc(S(C)(=O)=O)n2ccccc12`, the Percent Effect was -6.5%.

With `Cc1cnn(CC2CN(CC(=O)NCc3ccccn3)CCO2)c1` (stereo not given), the Percent Effect came to 4.57%.

Turning to `COCCN1CCN(Cc2cccc(C(N)=O)c2)CC1C` (stereo not given), the Percent Effect was -8.56%.

With `Cc1cc(CN(C)C(=O)NCC(C)N2CCc3ccccc32)no1` (stereo not given), the Percent Effect is 14.4%.

As to `Cc1c(F)cccc1CN1CCn2nc(CNC(=O)N(C)C)cc2C1`, the Percent Effect was 14.7%.

Regarding `CC(C)CNC(=O)c1ccc2nnc(C3CCN(S(C)(=O)=O)C3)n2c1` (stereo not given), the Percent Effect amounted to 1.06%.

On to `CCOC(=O)N1CCN(C(=O)c2sc(-c3ccccc3F)nc2C)CC1`, for which the Percent Effect came to 6.21%.

With `COCCN1C(=O)CCC12CCN(C(=O)NC(C)C)CC2`, the Percent Effect was -2.04%.

A further assay deals with Trypanosoma cruzi. In words: Trypanosoma cruzi phosphomannomutase and mannose-1-phosphate guanylyltransferase assay. Format: functional. To be noted: 10 µM. Set-up: scale not given: direction of the effect not stated beside the values.
Take `CC(C)NC(=O)[C@@H](NC(=O)N1CCN(c2ccc(Cl)cc2)CC1)C(C)C`: the Percent Effect was -3.78%.

As to `CC(C)NC(=O)N1CCC2(C1)CN(c1ccsc1)C(=O)CN2C` (stereo not given), the Percent Effect was -3.41%.

Turning to `Cc1csc(Nc2nccnc2C2CCCN2C(=O)C(C)C)n1` (stereo not given), the Percent Effect was -4.34%.

Consider `CS(=O)(=O)NCc1ncn2c1CN(C(=O)CC1CCCC1)CCC2`, for which the Percent Effect was -4.77%.

In the case of `c1ccc(CCNC2CCc3ncnn3C2)nc1` (stereo not given), the Percent Effect is -0.373%.

Consider `CS(=O)(=O)N1Cc2ccccc2C2(CCN(C(=O)c3ccno3)CC2)C1`, for which the Percent Effect is -10.7%.

Consider `c1ccc(-n2ncc(CNC3CCc4ncnn4C3)n2)cc1` (stereo not given), for which the Percent Effect was 1.03%.

For `O=C(NCCn1ccnc1)N1CCN(c2nccs2)CC1`, the Percent Effect is -7.28%.

As to `CCN1CCO[C@]2(CCC[C@H]2COCc2csc(C)n2)C1`, the Percent Effect was -0.292%.

In the case of `O=C(NCCCn1ccnc1)N1CCN(c2cccs2)CC1`, the Percent Effect stood at 2.42%.

`CC1CN(CC2CCCCC2)CCN1c1ccc2nncn2n1` (stereo not given): the Percent Effect was -4.6%.

With `CC(Cn1cccn1)NC(=O)NCc1cccs1` (stereo not given), the Percent Effect was -4.82%.

For `CCn1nc(C)c(CCNC(=O)C2CCCN(CC(N)=O)C2)c1C` (stereo not given), the Percent Effect is 9.02%.

Take `CCn1ccnc1CNCC1CCCN1c1cccnn1` (stereo not given): the Percent Effect worked out at 0.803%.

Regarding `CCC(=O)N(C)CC(=O)Nc1ccc(Br)cn1`, the Percent Effect was -4.22%.

Regarding `Cn1ccc(CN2CCCC2c2ccc3c(c2)OCCCO3)cc1=O` (stereo not given), the Percent Effect came out at 1.78%.

As to `CCOc1ccc2[nH]c(=O)c(CN3CCC(O)CC3)cc2c1`, the Percent Effect amounted to 3.4%.

With `c1ncn(CC2CN(Cc3noc(C4CC4)n3)CCO2)n1` (stereo not given), the Percent Effect was -1%.

On to `Cc1cccc(CN2C[C@@H]3CN(C(=O)[C@H]4CCCO4)C[C@@H]3C2=O)c1`, for which the Percent Effect amounted to 3%.

Regarding `CS(=O)(=O)c1cccc(C(N)c2ccc(F)c(F)c2)c1` (stereo not given), the Percent Effect is -2.81%.

`CN1CCC/C1=N\S(=O)(=O)c1ccc(NC(=O)c2cccs2)cc1`: the Percent Effect was 3.73%.

With `CC(NC(=O)NCCCn1cncn1)c1ccccc1Cl` (stereo not given), the Percent Effect was -7.63%.

For `Cn1cnc2c1CCN(Cc1csc(-c3ccsc3)n1)C2`, the Percent Effect was -1.41%.

Take `c1ncn(CC2CCCN2Cc2cn3ccsc3n2)n1` (stereo not given): the Percent Effect is 7.61%.

Turning to `Cn1cc(C(=O)N2CCCC(Cc3nccs3)C2)cn1` (stereo not given), the Percent Effect was -2.96%.

`CCc1nc(C)c(C(=O)NCCN2CCN(C(C)=O)CC2)s1`: the Percent Effect was -0.373%.

On to `COCCO[C@H]1CCN(C(=O)c2cc(C)on2)[C@H]1Cc1ccccc1`, for which the Percent Effect was -1.88%.

On to `O=C(NCCc1ccccc1)C1CCCN(c2ccc3nncn3n2)C1` (stereo not given), for which the Percent Effect is -8.05%.

In the case of `CCn1cc(NC(=O)NCc2ccc(CN3CCOCC3)cc2)cn1`, the Percent Effect was -7.28%.

For the compound `CN(C)CCN1C(=O)CCC12CCN(C(=O)c1cccnc1)CC2`, the Percent Effect is -0.75%.

With `Cc1ccc(NC(=O)N2C[C@H]3CC[C@@H]2CN(Cc2cscn2)C3)cc1`, the Percent Effect is 2.42%.

Regarding `Cc1cc(NC(=O)CN2CCCC2c2noc(C(C)C)n2)n(C)n1` (stereo not given), the Percent Effect is 0%.

As for `CC(C)CCN(C)C(=O)c1nc(S(C)(=O)=O)n2ccccc12`, the Percent Effect turned out to be 5.16%.

Regarding `Cc1cnn(CC2CN(CC(=O)NCc3ccccn3)CCO2)c1` (stereo not given), the Percent Effect stood at 4.62%.

Regarding `COCCN1CCN(Cc2cccc(C(N)=O)c2)CC1C` (stereo not given), the Percent Effect was 2.81%.

For the compound `Cc1cc(CN(C)C(=O)NCC(C)N2CCc3ccccc32)no1` (stereo not given), the Percent Effect turned out to be 1.31%.

Turning to `Cc1c(F)cccc1CN1CCn2nc(CNC(=O)N(C)C)cc2C1`, the Percent Effect came out at 9.21%.

As for `CC(C)CNC(=O)c1ccc2nnc(C3CCN(S(C)(=O)=O)C3)n2c1` (stereo not given), the Percent Effect was -1.27%.

In the case of `CCOC(=O)N1CCN(C(=O)c2sc(-c3ccccc3F)nc2C)CC1`, the Percent Effect came out at 0.097%.

As to `COCCN1C(=O)CCC12CCN(C(=O)NC(C)C)CC2`, the Percent Effect is -0.938%.
